Screening results from PubChem.
Rows were chosen to be rich in hits. Some 2.2% of all compounds tested hit in one or more screens of this group.
PfM18AAP inh – PfM18AAP inhibitors, malaria aminopeptidase, primary screen, biochemical, QFRET, recombinant enzyme | M18 aspartyl aminopeptidase (Plasmodium falciparum 3D7) | H-Glu-NHMec fluorogenic cleavage | inhibition, % at 7.35 µM | 290,000 compounds, 1.2% hits;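 active = inhibition above the campaign mean inhibition over all tested compounds plus 3 SD, cut at about 28% in these data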;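 also: 0% = plate median of test compound wells and 100% = 2 mM ZnCl2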
GC-B act – human GC-B receptor activators, primary screen, HEK293 GC-B cells, cGMP TR-FRET, EC30 CNP; 0% at EC30 CNP, 100% saturating CNP; activation, % at 10 µM; AID 1920062, 2024; 370,000 compounds, 0.11% hits;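 active = activation at 10 µM reaching about 35% in either raw or pattern-adjusted values, limit read from the data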
Rce1 inhib – yeast Rce1p protease inhibitors, primary screen, biochemical, fluorescence, cell-free homogeneous; CAAX prenyl protease 2 (Saccharomyces cerevisiae (strain ATCC 204508 / S288c)), Q03530; yeast membranes, quenched prenylated peptide cleavage fluorescence; calls only; 290,000 compounds, 0.27% hits;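 active = fall in fluorescence gain of 50% or more versus controls, with final raw signal at or below 3038400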;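 also: plate controls were neutral control wells for no effect and wells lacking membranes for full effect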
Target sequence (Q03530 whole entry, looked up): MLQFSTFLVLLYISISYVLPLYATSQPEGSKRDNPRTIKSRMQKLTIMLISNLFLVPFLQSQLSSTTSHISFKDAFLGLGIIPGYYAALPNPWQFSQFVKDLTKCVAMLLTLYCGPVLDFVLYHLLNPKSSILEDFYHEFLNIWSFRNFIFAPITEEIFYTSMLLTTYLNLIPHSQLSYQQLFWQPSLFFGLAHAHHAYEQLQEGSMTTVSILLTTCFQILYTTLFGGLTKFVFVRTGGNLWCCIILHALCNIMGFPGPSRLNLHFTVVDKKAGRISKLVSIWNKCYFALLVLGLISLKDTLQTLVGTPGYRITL
PLC-beta3 inh – human PLC-beta3 inhibitors, primary screen, biochemical, fluorescence; Purified PLC-beta3, fluorogenic substrate; inhibition, % at 12.2 µM; 370,000 compounds, 0.18% hits;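 also: 0% = median of compound wells on plate and 100% = full blocker control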
GC-A act – GC-A stimulated cGMP production enhancers – HEK293 GC-A cells, cGMP TR-FRET, EC30 ANP, primary screen. Atrial natriuretic peptide receptor 1 (Homo sapiens), P16066. 0% at EC30 ANP, 100% saturating ANP. activation, % at 10 µM. 370,000 compounds, 0.14% hits. AID 1671463, 2021; in the data active = activation above about 40%
PLCg1 inh – PLC-gamma1 enzyme inhibitors, primary screen, biochemical, fluorescence, purified enzyme | 1-phosphatidylinositol 4,5-bisphosphate phosphodiesterase gamma-1 (Homo sapiens), P19174 | fluorogenic substrate | inhibition, % at 12.2 µM | 370,000 compounds, 0.84% hits; in the data active = inhibition above about 9.5%
PLCg1 ctr – PLC-gamma1 enzyme inhibitors, counter-screen for PLC-beta3 inhibitor project, biochemical, fluorescence. shares compounds with PLCg1 inh. purified PLC-gamma1, fluorogenic substrate. inhibition, % at 12.3 µM. 3,300 compounds, 3.1% hits. AID 743258, 2014; in the data active = inhibition above about 9.5%
PLCbeta3 conf – PLC-beta3 inhibitor confirmation, biochemical, fluorescence, purified enzyme; shares compounds with PLCg1 inh; fluorogenic substrate fluorescence; inhibition, % at 12.3 µM; 3,300 compounds, 1% hits; AID 743261, 2014
The depositor's hits bear a star; i = inactive; nt = no result given. Rule as the data show it, unless noted: active = inhibition above about 11%; inactive = the rest.

SMILES	PfM18AAP inh	GC-B act	Rce1 inhib	PLC-beta3 inh	GC-A act	PLCg1 inh	PLCg1 ctr	PLCbeta3 conf
CC(C)(C)c1ccc(S(=O)(=O)N2CCCC2C(=O)N2CCc3ccccc3C2)cc1 (stereo not drawn)	nt	2	nt	-1	0	0	nt	nt
O=C(Nc1ncccn1)C1CCCCC1	-1	3	i	-4	4	11*	-9	-1
CC(=O)NC1C(OCCOc2ccc(Cl)cc2Cl)OC(COC(C)=O)C(OC(C)=O)C1OC(C)=O (stereo not drawn)	10	-1	i	4	-1	10*	-4	-1
CCCCCN1CCCCC(NC(=O)c2c(F)cccc2F)C1=O (stereo not drawn)	nt	4	nt	2	0	0	nt	nt
CC1Oc2ccccc2N(CC(=O)Nc2ccc3c(c2)OCCO3)C1=O (stereo not drawn)	-6	1	i	9	2	11*	-4	1
COC(=O)C1=C(C)N(C)C(=NCc2cc(OC)c(OC)c(OC)c2)NC1c1ccc(Cl)cc1 (stereo not drawn)	nt	-1	nt	13*	1	4	5	0
CCCN(CCC)CCCNC(=O)c1cc2c(-c3ccc(OC)c(OC)c3)nn(C)c2s1	5	-16	i	i	-51	i	nt	nt
O=C(Nc1ccc(Nc2ccccc2)cc1)C1CC1	-1	10	i	2	1	7	nt	nt
Cc1onc(-c2ccccc2)c1C(=O)NC(=S)NNC(=O)c1ccncc1	10	3	i	-6	-2	-6	nt	nt
CC(/C=N/n1c(COc2ccccc2)n[nH]c1=S)=C\c1ccco1	24	-8	i	-9	4	0	nt	nt
CC1CCCC(C)N1C(=O)COC(=O)c1ccc(O)cc1 (stereo not drawn)	-5	1	i	0	4	20*	-8	-2
C=CCOc1ccc(/C(O)=C2/C(=O)C(=O)N(CCCN3CCOCC3)C2c2ccccc2)cc1 (stereo not drawn)	-1	2	i	1	3	11*	-4	-2
CCOc1ccc2nc(SCC(=O)Nc3ncccn3)[nH]c2c1	0	-3	i	5	0	11*	-5	-2
C[C@H]1C2CC(OC(=O)Nc3ccc4c(c3)OCO4)C(C2)[C@H]2CCCCN21 (stereo partly drawn)	nt	3	nt	1	2	7	nt	nt
Cc1cc(Cl)ccc1OCC(=O)N1CCCN(C(=O)COc2ccc(Cl)cc2C)CC1	3	-5	i	4	-11	10*	-9	-4
CCC(C)[C@H]1CNCCN1CC1(c2ccccc2)CC1 (stereo partly drawn)	nt	-15	i	14*	-11	8	-4	-6
CC(C)(C)NC(=O)CSc1nc(N)c(NC(=O)c2ccccc2F)c(=O)[nH]1	6	1	i	12*	3	6	-3	1
CCOC(=O)c1ccccc1NC(=O)c1cn(-c2ccc(C)c(C)c2)c(=O)c2ccccc12	-8	5	i	2	-2	9.9*	-3	-4
COCCNCCCOc1ccc(Br)cc1Cl	1	-5	i	-4	2	11*	9.5*	3
COc1ccc(Cn2nnnc2CN(Cc2cc3cc(C)ccc3[nH]c2=O)C2CCCC2)cc1	7	nt	i	-48	nt	-46	nt	nt
CCOc1ccc(N2C(=O)CC(S/C(N)=N/N=C/c3cccs3)C2=O)cc1 (stereo not drawn)	-1	-4	i	5	-5	10*	3	6
O=C(NCCCN1CCCC1=O)NC1CCCCC1	-1	2	i	11*	2	5	-2	-1
O=C1c2ccccc2C(=O)N1CCCCN(C(=O)c1ccc([N+](=O)[O-])cc1)c1ccc(Cl)cc1	-10	-6	i	3	-11	12*	4	2
O=C1NN(c2ccccc2)C(=O)/C1=C/c1coc2ccccc2c1=O	2	-2	i	-34	-1	-29	nt	nt
COC(=O)[C@H](CC(C)C)N(CCCc1cn(Cc2ccc(C)cc2)nn1)S(=O)(=O)c1ccccc1Br	nt	10	nt	0	-4	-2	nt	nt
SMILES	PfM18AAP inh	GC-B act	Rce1 inhib	PLC-beta3 inh	GC-A act	PLCg1 inh	PLCg1 ctr	PLCbeta3 conf
CCCC(O)(c1ccc(OC)cc1)C(CN1CCOCC1)c1ccc(Cl)cc1 (stereo not drawn)	5	-15	i	1	-53	11*	-1	4
Cc1[nH]n(-c2ccccc2)c(=O)c1C(=O)c1ccc([N+](=O)[O-])cc1	0	5	i	-1	-2	0	nt	nt
Cc1[nH]c(=O)[nH]c(=O)c1Sc1ccccc1[N+](=O)[O-]	6	5	i	2	1	12*	-3	-1
N#CCC[C@H]1CC[C@]2(CCCN(C(=O)c3ccc4ccccc4n3)C2)O1	nt	-3	nt	-1	3	-1	nt	nt
CCOC(=O)CN1NC2(CCC(C(C)(C)C)CC2)NC1=S (stereo not drawn)	0	4	i	-2	2	1	nt	nt
COc1ccc(/C=C2/C(=O)ON=C2C)cc1Br	4	15	i	-3	32	3	nt	nt
CCOC(=O)C(Sc1nn(C)c(=S)s1)C(C)=O (stereo not drawn)	19	0	i	11*	-1	3	6	2
CC(=O)N/C(N)=N/c1nc(=O)c2ccccc2s1	0	-1	i	-8	-1	0	nt	nt
CCS(=O)(=O)c1nc(S(=O)(=O)c2ccc(Cl)cc2)c(N2CCN(C)CC2)s1	-5	1	i	-6	-1	2	nt	nt
COC(=O)C1=C(C)N(Cc2ccccc2C(F)(F)F)C(=NCc2ccc3c(c2)OCO3)NC1c1cccc(Cl)c1 (stereo not drawn)	nt	-12	nt	3	-14	12*	-2	-4
O=C1/C(=C/c2ccco2)SC(=S)N1c1cccnc1	21	-8	i	-18	-2	12*	-1	-14
Cc1cc(Oc2ccc(C#N)cc2)nc(N2CCOCC2)n1	-9	1	i	1	1	0	nt	nt
